Results from article PMC7819943, “Rice protein-binding microarrays: a tool to detect cis-acting elements near promoter regions in rice”.
The full ranking holds about 68,000 sequences; the median of “fluorescence intensity (a.u.)” is about 9,100, and the highest 2% start at about 16,000. The sample as a whole holds a higher share of the highest values than the screen did.

target: OsWRKY34 (Oryza sativa, UniProt Q0JBA9 1-250); assay: protein-binding microarray (RPBM); PBS, 2% BSA, 51.3 ng/ul salmon testes DNA, 50 uM zinc acetate, 200 nM TF, 25 C, 1 h; high values mean tight binding; conditions: protein: recombinant; tags: N-terminal polyhistidine and DsRed monomer fusion (pET32a); label: CyDye5-dUTP incorporated in the synthesized complementary strand; 3' TTTTT single-stranded linker to array surface; dsDNA, one strand shown
Sequence (Q0JBA9 entry or part of it): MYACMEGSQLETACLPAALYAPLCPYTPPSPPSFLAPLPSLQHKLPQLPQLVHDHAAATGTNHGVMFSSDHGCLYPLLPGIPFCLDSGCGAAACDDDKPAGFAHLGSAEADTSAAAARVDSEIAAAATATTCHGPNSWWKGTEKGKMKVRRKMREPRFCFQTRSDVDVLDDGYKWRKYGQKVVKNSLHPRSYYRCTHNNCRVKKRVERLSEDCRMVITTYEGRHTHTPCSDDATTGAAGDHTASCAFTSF
Procedure, shortened: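 Transcription factors were made in E. coli BL21-CodonPlus as N-terminal fusions to a polyhistidine tag and DsRed, then purified on Ni–NTA. After primer extension with Cy5-dUTP and blocking with 2% BSA, a custom Agilent array was exposed for 1 h at 25 °C to 200 nM protein in PBS, 2% BSA, salmon testes DNA and 50 µM zinc acetate. Washed arrays were scanned on an Axon 4000B, and the binding signal is per-feature fluorescence intensity in arbitrary units.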

| Sequence | binding signal |
| --- | --- |
| CGGCGGGTGGGGCGGTGGCGGTGAGGGATGCGGTGGTGGCCGGAGTCACCTAGTGCAG | 10700 fluorescence intensity (a.u.) |
| TAAGACGAATGGTCAAATATGTGCTAAAAAGTCAACGGTGCGGAGTCACCTAGTGCAG | 13100 fluorescence intensity (a.u.) |
| GTTGGTTTTGGGGTTTTGGAGCGTTGCGGATTGCCACGGCCGGAGTCACCTAGTGCAG | 10300 fluorescence intensity (a.u.) |
| TCCCTCTGTTCAAAATGTTTGACACCGTTGACTTTTTAAGCGGAGTCACCTAGTGCAG | 20700 fluorescence intensity (a.u.) |
| CATGTCCAACTTTAATTGTTCGTCTTTTTTTTGAAAAAACCGGAGTCACCTAGTGCAG | 8630 fluorescence intensity (a.u.) |
| ATCCCCATTTTTTTCCCAAGTGGTACACTGAAATTTTTTTCGGAGTCACCTAGTGCAG | 8100 fluorescence intensity (a.u.) |
| ATTTTTTTTAAAAGTAGTTCTTCTGTTTCATATTATAATACGGAGTCACCTAGTGCAG | 9230 fluorescence intensity (a.u.) |
| GATCGCTCCATAAACATGCAATATATCAATTTTAACTTTTCGGAGTCACCTAGTGCAG | 8900 fluorescence intensity (a.u.) |
| TTGGGAGGGAGAGTGGTAAAGGGTGCTGGGGCTTTGGCTGCGGAGTCACCTAGTGCAG | 8840 fluorescence intensity (a.u.) |
| ATATACATAAGCTTCTCGTGCACACACAAACTAACATAAACGGAGTCACCTAGTGCAG | 8610 fluorescence intensity (a.u.) |
| GCTTTTCTCTTCCTTTTCGCTCGCTCTCAAGGCCCATAACCGGAGTCACCTAGTGCAG | 9530 fluorescence intensity (a.u.) |
| TTCTTGGGGCTGGAGAGGGTGGGGATGGTGGTGCGGATGCCGGAGTCACCTAGTGCAG | 15000 fluorescence intensity (a.u.) |
| AAATCTTGGGTTTATGTGGGCGACGATGTCGGTTTGGAAACGGAGTCACCTAGTGCAG | 8060 fluorescence intensity (a.u.) |
| ATTTTTTTGGGCGCGGGTTGGAGCCGGTTTGACTAAAAGGCGGAGTCACCTAGTGCAG | 8310 fluorescence intensity (a.u.) |
| TCTTTCATACGGAATTCCTTTTCATTATTGGATGCCAGCTCGGAGTCACCTAGTGCAG | 9330 fluorescence intensity (a.u.) |
| CAAATTATGAGCCTGTTCACTTTGATGCTCTTTTCAACCACGGAGTCACCTAGTGCAG | 8320 fluorescence intensity (a.u.) |
| GCTGTTCCATGCTCCACAACCCCGGGTCATTGACCCAATCCGGAGTCACCTAGTGCAG | 16700 fluorescence intensity (a.u.) |
| TTCGTGGATGGGGTGGGCTCTTTCTCACTGTTATATTGTCCGGAGTCACCTAGTGCAG | 27500 fluorescence intensity (a.u.) |
| TTTGTGTCACTTTTAAACATGTTCACGTCATTATTTTAGTCGGAGTCACCTAGTGCAG | 9290 fluorescence intensity (a.u.) |
| TTCTTCATTATCTCTATTTGTGGTGCTATTGGTTTATTTTCGGAGTCACCTAGTGCAG | 8980 fluorescence intensity (a.u.) |
| CATTGTTTTCTAATATTCGGCCATGGCTTTTGACATTTTACGGAGTCACCTAGTGCAG | 8430 fluorescence intensity (a.u.) |

| Sequence | binding signal |
| --- | --- |
| TTCACAATGTAAGCCATTCTAGCATTTTCCATATTTATATCGGAGTCACCTAGTGCAG | 8240 fluorescence intensity (a.u.) |
| TTCCTATGTTTTTCCTGTGTTTTGTAATTCTCTGTTTTACCGGAGTCACCTAGTGCAG | 10600 fluorescence intensity (a.u.) |
| CGCTGACCACGTTGACCATCTTCCATTTCTTCCCCTCGCCCGGAGTCACCTAGTGCAG | 18600 fluorescence intensity (a.u.) |
| GGGGAGGAATTATGGACTATTTGGATGGGCTTTTTTTACTCGGAGTCACCTAGTGCAG | 8030 fluorescence intensity (a.u.) |
| CTCAACCTCTCGGTCGTCGGCCTCGTCCTCCGGGCCGGCACGGAGTCACCTAGTGCAG | 12000 fluorescence intensity (a.u.) |
| CATATTATAAATCATTTGACTTTTTTCATATTCAAAATTTCGGAGTCACCTAGTGCAG | 9090 fluorescence intensity (a.u.) |
| TGTATGATGCTGTTGACTTTTTATCCAACGTTTGACCATCCGGAGTCACCTAGTGCAG | 21200 fluorescence intensity (a.u.) |
| TGCTAAACCTGTGGTGTTAAATCTGGCTGGTTGCCTGTCTCGGAGTCACCTAGTGCAG | 9280 fluorescence intensity (a.u.) |
| CACACACACTGCACTTCGGCTCACTCTCTCCACTGTTCTTCGGAGTCACCTAGTGCAG | 16700 fluorescence intensity (a.u.) |
| GCTGCGCACCTAATGCTACTGTTTTGTTAGTATTTATTTACGGAGTCACCTAGTGCAG | 8460 fluorescence intensity (a.u.) |
| TTTTTCTTGTGCTCTATCCATCCATGCCATGCCATTCATCCGGAGTCACCTAGTGCAG | 10200 fluorescence intensity (a.u.) |
| CGGTCAAACATGTGCTAAAAAGTCAACGGTGTCAAATATTCGGAGTCACCTAGTGCAG | 11400 fluorescence intensity (a.u.) |
| AAACTCTCACTCGCTCACTCACACCTCACACGCTGCTGCTCGGAGTCACCTAGTGCAG | 8070 fluorescence intensity (a.u.) |
| ACTTTTTAGTGCGTATTTGACTATTCGTCTTATTTAAAAACGGAGTCACCTAGTGCAG | 9800 fluorescence intensity (a.u.) |
| GCGCTACGGACGGAAGAGACGGAGTGGCACGGAATAAAGACGGAGTCACCTAGTGCAG | 61600 fluorescence intensity (a.u.) |
| AAATGTTTGACGCCGTTGACTTTTTTAAACATGTTTGACCCGGAGTCACCTAGTGCAG | 33600 fluorescence intensity (a.u.) |
| CGGCGGAGGAGGAGGTTTCTTGCTCGTTTCTTGGGTTGCGCGGAGTCACCTAGTGCAG | 10800 fluorescence intensity (a.u.) |
| CCCACATCAAAACCTTGAATTTTCACAGTTTCTTGCATTTCGGAGTCACCTAGTGCAG | 9890 fluorescence intensity (a.u.) |
| AGACTATCATCTTGAGCTTATTCTTCCATTTGCTCCATCTCGGAGTCACCTAGTGCAG | 8950 fluorescence intensity (a.u.) |
| CGTGGAGAGGATTTGAGTGCCTTTTTTGGAGTTTGAGGGGCGGAGTCACCTAGTGCAG | 9570 fluorescence intensity (a.u.) |
| TGTTTTTGCTTCTCTTCCTTTTGCTGGAGCTTATTGGTTTCGGAGTCACCTAGTGCAG | 10100 fluorescence intensity (a.u.) |
